Bioassay records (PubChem)
Only some compounds are listed: those with a hit (about 3.9% of all), similar ones and a draw of the others.
esBAF inh: blocks esBAF chromatin remodeling in mouse ES cells; reporter increase, % at 12.5 µM; 350,000 tested, 2% active; Bmi1-luciferase knock-in reporter, 24 h; 100% = twice the neutral-well signal; in the data active = activation above about 40%; inconclusive = no clear call, values can overlap the other calls;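 note: 0% = median of the plate's neutral control wells and 100% = double that signal; a rise in the Bmi1 reporter signal indicates esBAF inhibition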
HSF-1 act: increases HSF-1 driven luciferase reporter signal; NIH3T3-HGL HSF-1 luciferase reporter, MG132, 8 h; 100% = twice DMSO control signal; activation, % at 9 µM; 300,000 tested, 1.7% active;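 active = mean replicate activation of at least 50% with a set share of replicates each reaching 50%; inconclusive = only one of those two conditions met; inactive = mean below 50% and too few replicates reaching it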;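 note: 0% = median of the neutral control wells and 100% = twice that signal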
HSF1 inh: HSF1 inhibition; NIH3T3-HGL HSE-luciferase, MG132-induced, luminescence 8 h; active compounds read low; AID 2098; activity change, negative = inhibition, % at 7.5 µM (by protocol); 300,000 tested, 0.77% active;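 active = more than half of replicate wells show activity change below -50%, luminescence cut by over half; inconclusive = some wells, but at most half, below -50%; inactive = no replicate well below -50%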;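 note: luciferase reports HSF-1 transcriptional activity via heat shock element; 0% = median of DMSO wells and -100% = zero luminescence signal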
MITF act: activators of MITF-driven TRPM1 promoter activity in SK-MEL-5 cells; SK-MEL-5 TRPM1-promoter luciferase, 24 h; % of positive control, neutral wells = 0; activation, % at 12.5 µM; 300,000 tested, 0.75% active;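 active = mean activation of at least 80% with every replicate also reaching 80%; inconclusive = mean reaches 80% but some replicate falls short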;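 note: 0% = neutral control wells and 100% = parthenolide positive control wells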
Wnt bcat act: Wnt/beta-catenin pathway activation | Wnt/beta-catenin reporter cell assay, activator, plate reader | activation, % at 9.35 µM | 300,000 tested, 1.2% active; in the data active = activation above about 30%, passing the limit was not always enough; inconclusive = no clear call, values can overlap the other calls;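 note: 0% = neutral control wells and 100% = positive control wells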
The depositor's hits bear a star; u = inconclusive; x = not tested or not shown.

SMILES	esBAF inh	HSF-1 act	HSF1 inh	MITF act	Wnt bcat act
O=C(C[C@@H]1C[C@H]2c3cc(NC(=O)C4CCC4)ccc3O[C@H]2[C@@H](CO)O1)NCc1ccccc1	0	x	x	x	x
CCOC(=O)CN1CCC(c2cc(-c3ccc(Cl)cc3)n[nH]2)CC1	0	52*	9	x	1
Cn1c(SCc2ccc(F)cc2)nnc1-c1cccs1	x	50	29	86*	22
O=C(C[C@H]1CC[C@H]2[C@@H](COC[C@@H](O)CN2C(=O)c2ccc(F)cc2)O1)Nc1ccc(-c2ccccc2)cc1	13	x	x	x	x
CCCNC(=O)C[C@@H]1CC[C@H]2[C@H](COc3ccc(NC(=O)c4cccc(OC)c4)cc3C(=O)N2C)O1	3	x	x	x	x
CN(C)Cc1cn(CC[C@H]2CC[C@@H](NC(=O)Nc3ccc4c(c3)OCO4)[C@@H](CO)O2)nn1	-2	x	x	x	x
Cc1cc(C)c(NC(=S)NC(=O)c2ccccc2)cc1C	x	x	x	x	34*
CN1CCN(c2ccc(-c3cccc(NC(=O)COc4ccc(Cl)cc4Cl)c3)nn2)CC1	13	-60	-54*	22	-2
O=c1oc(CCO)cc2ccc(C#Cc3ccsc3)cc12	79*	x	x	115*	33*
Nc1c(C(=O)Nc2ccc3c(c2)OCCO3)nnn1Cc1ccccc1Cl	74*	47	22	145*	25
O=S1(=O)Nc2c(ccc3cccnc23)-c2ccccc21	-21	158*	142	-76	x
Cc1cc(-c2ccccc2)c2ccc(NC(=O)C(C)(C)C)nc2n1	-2	-70	-62*	0	-1
CC(C)NC(=O)N(C)C[C@@H]1Oc2c(NC(=O)C3CC3)cccc2C(=O)N([C@H](C)CO)C[C@H]1C	-2	x	x	x	x
COc1ccc(C)cc1NC(=O)C(=O)NNC(=O)COc1ccc(Cl)cc1	-1	-88	-85*	-1	0
CO[C@@H]1CN(C)C(=O)c2cc(NS(=O)(=O)c3ccc(C)cc3)ccc2OC[C@@H](C)N(Cc2nccs2)C[C@@H]1C	7	x	x	x	x
CCc1nnc(N/N=C/c2ccccc2F)n1N	x	59*	50	6	-1
c1cncc(-c2csc(-c3cccnc3)n2)c1	36	7	-2	25	2
C#CC(=O)N(c1ccc(OC)cc1OC)C(C(=O)NC1CCCC1)c1cccs1 (stereo unspecified)	49	-29	-26	-101	-10
CCCCN1C(=O)C(=O)N(c2ccccc2)C1=S	x	26	18	122*	1
COc1cc2cnc(-c3ccccc3F)cc2cc1OC	21	x	x	8	4
CN1CCN(c2ccc(NC(=O)c3ccco3)cc2Cl)CC1	-1	-24	-22	15	19
O=C(C[C@H]1CC[C@@H](NC(=O)NC2CCCC2)[C@H](CO)O1)NCc1ccc(F)cc1	1	x	x	x	x
O=C(c1ccc(Cl)cc1)N1N=CCC1(O)c1ccc(Cl)cc1 (stereo unspecified)	11	11	11	x	0
CCCn1cnc2cc(NCc3ccccn3)ccc21	-46	-2	5	x	14
N/C(=N\OC(=O)c1ccco1)c1cccnc1	x	14	13	32	38*
SMILES	esBAF inh	HSF-1 act	HSF1 inh	MITF act	Wnt bcat act
O=c1[nH]c(SCc2nc3c(cnn3-c3ccccc3)c(=O)[nH]2)nc2ccccc12	44*	x	x	20	-2
O=C(Nc1ccc2c(c1)OCCO2)C1CC(c2ccccc2Cl)=NO1 (stereo unspecified)	60*	3	-6	u	11
O=c1cccc2n1Cc1cc3ccccc3nc1-2	53*	40	14	40	39*
C[C@@H]1CN([C@H](C)CO)C(=O)c2cccc(NC(=O)Nc3ccccc3)c2O[C@@H]1CN(C)S(=O)(=O)c1cn(C)cn1	3	x	x	x	x
C[C@H](CO)N1C[C@H](C)[C@@H](CN(C)CC2CC2)Oc2ccc(NS(=O)(=O)c3ccc(F)cc3)cc2CC1=O	1	x	x	x	x
CCOc1ccc(NC(=O)C(C)SC(N)=O)cc1 (stereo unspecified)	-3	-70	-60*	-10	2
Cc1ccc(/C=N/Nc2ccccn2)s1	57*	40	26	104*	19
Cc1ccccc1NC(=S)C1=C(O)c2sccc2N(C)S1(=O)=O	6	58*	25	4	2
COc1ccc(C(=O)N2CCN(c3ncnc4c(-c5ccccc5)nsc34)CC2)cc1	5	7	-5	x	0
Cc1cccc(NC(=S)N=Nc2c(O)n(CN3CCOCC3)c3ccccc23)c1C	x	-8	-13	-5	-5
C[C@@H]1CN([C@H](C)CO)C(=O)c2cc(NC(=O)NC3CCCCC3)ccc2O[C@H]1CN(C)S(=O)(=O)c1ccccc1	0	x	x	x	x
Cc1cc2[nH]c(=O)cc(-c3ccccc3)n2n1	4	16	2	x	4
CSc1ncccc1C(=O)Nc1nc2ccc(Oc3ccccc3)cc2s1	45*	15	8	62	24
CN(C)c1ccc(N=Nc2ccc3ncccc3c2)cc1	-49	x	x	15	3
COc1ccc2oc(=Nc3ccccc3)c(-c3nc4ccccc4[nH]3)cc2c1	x	45	30	12	44*
O=C1C=C(NCc2ccccc2)c2ccccc2C1=O	x	70*	51	-104	13
Cc1ccc2cc(C#N)c(SCC(=O)N3CCCC3)nc2c1	9	-17	2	67	33*
O=C(CC1SC(=O)N(c2ccccc2)C1=O)Nc1ccc(Cl)cc1 (stereo unspecified)	x	6	24	x	21
Cc1ccc(C(=O)/C=C/C(=O)c2ccc(C)cc2)cc1	x	17	17	-49	7
Oc1ccc(N=Nc2ccccc2C(F)(F)F)c2cccnc12	-64	-72	-66*	-73	-9
COc1ccc(-c2noc(CCC(=O)Nc3cccnc3)n2)cc1OC	-5	2	0	15	0
CC(C)NC(=O)N(C)C[C@H]1Oc2cc(C#C[C@@H](C)O)ccc2S(=O)(=O)N([C@@H](C)CO)C[C@H]1C	-1	x	x	x	x
COc1cccc(C(=O)Nc2ccc3c(c2)OC[C@@H](C)N(C(=O)C2CCC2)C[C@@H](C)[C@H](OC)CN(C)C3=O)c1	-7	x	x	x	x
COC(=O)c1nc(Cl)c(Cl)c(N)c1Cl	x	-77	-72*	-24	-2
COc1ccc(NC(=O)N(C)C[C@H]2Oc3cc(-c4ccc(C)cc4)ccc3S(=O)(=O)N([C@@H](C)CO)C[C@@H]2C)cc1	-3	x	x	x	x
O=C(C[C@@H]1CC[C@H]2[C@@H](COC[C@@H](O)CN2Cc2nccs2)O1)NCc1ccccc1F	-4	x	x	x	x
COc1ccc(C(=O)OCC(=O)c2ccc3c(c2)NC(=O)CO3)cc1OC	-3	x	x	0	-2
C[C@@H]1CCCCO[C@@H](CN(C)S(C)(=O)=O)[C@@H](C)CN([C@H](C)CO)C(=O)c2cc(NS(=O)(=O)c3ccc(F)cc3)ccc2O1	2	x	x	x	x
